For six compounds, composite z-score and z-score results are on record in PubChem BioAssay.

Assay [1] concerns Plasmodium falciparum Sir2 (PF13_0152, Sir2A). Kind of assay: Plasmodium falciparum Sir2A binding compounds – biochemical, small-molecule microarray, 635 nm fluorescence, primary screen (AID 1098).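 Also: score merges spot fluorescence intensity with its signal-to-noise ratio.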 As to conditions: fluorescence 635 nm, higher = more signal.
Assay [2] can be described thus: probe aDKK1 binding to arrayed compounds – biochemical, biotinylated probe, 635/667 nm fluorescence, primary screen (AID 1099).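 Also: score merges 667nm spot fluorescence with signal to noise across triplicate slides.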 As to conditions: small-molecule microarray, higher = more signal.
Assay [3] in a line: probe aCHRDL2 binding to arrayed compounds – biochemical, biotinylated probe, 635/667 nm fluorescence, primary screen (AID 1100). As to conditions: small-molecule microarray, higher = more signal.
Assay [4] in a line: change in splice reporter luminescence, either direction, cell-based, HEK293, spliceosome inhibition project, primary screen (AID 1101).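 Also: HEK293 cells carrying a splicing-competent luciferase reporter gene; test concentration not given here.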 To be noted: HEK293 splicing luciferase reporter, 24 h, higher = more signal, called active from +8 up or from −8 down.
Assay [5] concerns the target Fibroblast growth factor 10 (Homo sapiens) (UniProt O15520). Kind of assay: compounds binding fibroblast growth factor 10 – biochemical, small-molecule microarray, 635 nm fluorescence, primary screen (AID 1102). As to conditions: FGF10 binding, fluorescence 635 nm, higher = more signal.
Assay [6] concerns glycogen synthase kinase-3 (GSK3A per assay name; protocol says GSK3B). Kind of assay: compounds binding glycogen synthase kinase-3 – biochemical, small-molecule microarray, 635 nm fluorescence, GSK3A, primary screen (AID 1103). Also: the record names both GSK3A and GSK3B. As to conditions: fluorescence 635 nm, higher = more signal.
Assay [7] has as its target Epidermal growth factor receptor (Homo sapiens) (UniProt P00533). Kind of assay: compounds binding epidermal growth factor receptor – biochemical, small-molecule microarray, 635 nm fluorescence, primary screen (AID 1104).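 Also: score merges 667 nm emission intensity with spot signal to noise over triplicate slides.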 To be noted: EGFR binding, higher = more signal.
Assay [8] has as its target Follistatin-related protein 3 (Homo sapiens) (UniProt O95633). Kind of assay: compounds binding follistatin-related protein 3 – biochemical, small-molecule microarray, 635 nm fluorescence, primary screen (AID 1105).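 Also: score merges emission near 667 nm and signal to noise per printed spot across three slides.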 To be noted: FSTL3 binding, higher = more signal.
For assay [9], the target named is Dickkopf-related protein 1 (Homo sapiens) (UniProt O94907). Kind of assay: small molecules binding DKK1 protein – biochemical, small-molecule microarray, 635 nm fluorescence scan, primary screen (AID 1106).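 Also: score merges emission near 667 nm with signal to noise over three replicate slides.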 As to conditions: higher = more signal.
Sequence of Dickkopf-related protein 1 (Homo sapiens) (O94907 whole entry, looked up): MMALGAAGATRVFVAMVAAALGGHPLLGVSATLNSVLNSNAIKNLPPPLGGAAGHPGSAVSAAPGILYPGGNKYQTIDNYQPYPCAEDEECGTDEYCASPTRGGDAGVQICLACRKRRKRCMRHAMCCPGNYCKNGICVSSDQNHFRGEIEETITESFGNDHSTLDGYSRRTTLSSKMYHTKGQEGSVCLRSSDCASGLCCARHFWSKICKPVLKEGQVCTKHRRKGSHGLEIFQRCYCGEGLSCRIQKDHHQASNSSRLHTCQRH
The test system of assay [10] is Inhibin beta A chain (activin A). Kind of assay: small molecules binding activin A – biochemical, small-molecule microarray, 635 nm fluorescence scan, primary screen (AID 1107).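 Also: mouse activin A protein probed at 4.33 µg/mL on printed slides; score merges bound-protein fluorescence near 667 nm with spot signal-to-noise.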 To be noted: INHBA, higher = more signal.
Assay [11] concerns Human papillomavirus type 1a protein E7 (residues 44-93). Kind of assay: small molecules binding HPV E7 44-93 – biochemical, small-molecule microarray, residues 44-93, 635 nm fluorescence, primary screen (AID 1108).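 Also: E7 fragment applied at 1 µg/mL in TBST for 1 h at 4 C; score combines spot fluorescence with its signal to noise ratio.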 As to conditions: fluorescence 635 nm, higher = more signal.
Assay [12] in a line: hepatitis C replication reporter changes, two-sided – Huh7 cells, luciferase reporter, HCV replication inhibitor project, primary screen (AID 1109).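 Also: huh7 hepatoma cells harbouring a luciferase neomycin HCV replicon reporter; luciferase luminescence as measure of HCV replicon replication; test concentration not given here.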 As to conditions: Huh7 HCV replicon luciferase reporter, 48 h; higher = more signal. A general note: Reporter assays use an easily measured gene product as a stand-in for the process of interest.
For assay [13], the target named is Left-right determination factor 2 (Homo sapiens) (UniProt O00292). Kind of assay: small molecules binding LEFTY2 protein – biochemical, small-molecule microarray, 635 nm fluorescence scan, primary screen (AID 1110). To be noted: higher = more signal.
Sequence of Left-right determination factor 2 (Homo sapiens) (O00292 whole entry, looked up): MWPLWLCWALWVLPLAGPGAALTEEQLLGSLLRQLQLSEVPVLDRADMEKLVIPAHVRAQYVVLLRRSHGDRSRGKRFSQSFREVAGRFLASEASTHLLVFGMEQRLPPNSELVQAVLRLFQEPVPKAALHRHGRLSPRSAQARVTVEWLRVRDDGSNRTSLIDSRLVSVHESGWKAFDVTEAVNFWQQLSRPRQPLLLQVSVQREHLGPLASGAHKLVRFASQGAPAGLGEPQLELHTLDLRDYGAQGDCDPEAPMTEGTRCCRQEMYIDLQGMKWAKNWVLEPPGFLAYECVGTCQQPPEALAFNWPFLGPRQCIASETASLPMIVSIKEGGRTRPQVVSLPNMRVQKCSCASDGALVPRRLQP
Assay [14] addresses Calmodulin-1 (Homo sapiens) (UniProt P0DP23). Kind of assay: small molecules binding calmodulin-1 with EGTA – biochemical, small-molecule microarray, Cy5-labelled CALM1, profiling panel (AID 1111).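 Also: labelled calmodulin applied in Tris saline Tween buffer holding calcium plus EGTA and DTT.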 As to conditions: Cy5-CALM1 binding fluorescence, higher = more signal.
Assay [15] shares this target. Kind of assay: small molecules binding Ca-loaded calmodulin-1 – biochemical, small-molecule microarray, Cy5-labelled CALM1, plus calcium, artefact control for SMM control-protein annotation, profiling panel (AID 1112).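 Also: score merges spot fluorescence with signal to noise from triplicate slides.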 As to conditions: Cy5-CALM1 binding fluorescence, higher = more signal.
Assay [16] can be described thus: probe aWnt5a binding to arrayed compounds – biochemical, biotinylated probe, 635/667 nm fluorescence, primary screen (AID 1113).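 Also: score merges 667 nm fluorescence intensity with signal-to-noise per printed feature.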 As to conditions: small-molecule microarray, higher = more signal.
Assay [17] in a line: probe aShh binding to arrayed compounds – biochemical, biotinylated probe, 635/667 nm fluorescence, primary screen (AID 1114).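 Also: probe is biotin-labelled aShh protein from a stem cell growth factor screen; measures binding of labelled protein to compounds printed on the slide; score merges feature fluorescence at 667 nm with signal-to-noise.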 As to conditions: small-molecule microarray, higher = more signal.
The nature of assay [18]: probe aNog binding to arrayed compounds – biochemical, biotinylated probe, 635/667 nm fluorescence, primary screen (AID 1115).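 Also: probe is biotinylated aNog protein used at 0.15 µg/mL for 1 h at 4 C; z-score combines 667 nm fluorescence of each spot with its signal to noise.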 To be noted: small-molecule microarray, higher = more signal.
For assay [19], the target named is Torsin-1A-interacting protein 1 (Homo sapiens) (UniProt Q5JTV8). Kind of assay: compound microarray binding of lysate hLAP1 – cell lysate, small-molecule microarray, COS7 lysate, 635/667 nm fluorescence, primary screen (AID 1116). As to conditions: 635 nm fluorescence, higher = more signal.
Sequence of Torsin-1A-interacting protein 1 (Homo sapiens) (Q5JTV8 whole entry, looked up): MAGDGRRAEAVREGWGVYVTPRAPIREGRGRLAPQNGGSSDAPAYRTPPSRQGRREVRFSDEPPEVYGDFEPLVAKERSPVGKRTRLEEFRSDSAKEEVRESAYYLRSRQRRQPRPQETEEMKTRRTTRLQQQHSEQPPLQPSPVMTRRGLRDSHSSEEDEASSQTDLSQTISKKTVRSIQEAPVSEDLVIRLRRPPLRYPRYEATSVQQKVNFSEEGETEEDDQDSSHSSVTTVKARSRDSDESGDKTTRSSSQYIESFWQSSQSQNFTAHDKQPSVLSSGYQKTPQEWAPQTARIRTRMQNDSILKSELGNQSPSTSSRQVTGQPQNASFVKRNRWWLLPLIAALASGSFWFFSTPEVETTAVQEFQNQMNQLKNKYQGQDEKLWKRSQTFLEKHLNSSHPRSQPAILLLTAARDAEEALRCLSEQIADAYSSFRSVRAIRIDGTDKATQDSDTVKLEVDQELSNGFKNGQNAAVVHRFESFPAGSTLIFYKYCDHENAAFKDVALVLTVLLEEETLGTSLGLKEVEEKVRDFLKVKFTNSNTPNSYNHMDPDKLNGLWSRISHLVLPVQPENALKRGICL
Assay [20] concerns the target Alpha-bungarotoxin (Bungarus multicinctus) (UniProt P60615). Kind of assay: compounds binding labelled alpha-BTX control protein – biochemical, small-molecule microarray, Alexa647 label, 635/667 nm fluorescence, artefact control for SMM control protein annotation, profiling panel (AID 1117). As to conditions: alpha-BTX-A647 binding fluorescence, higher = more signal.

Activity calls are given as the source filed them.

Sequence of Follistatin-related protein 3 (Homo sapiens) (O95633 whole entry, looked up): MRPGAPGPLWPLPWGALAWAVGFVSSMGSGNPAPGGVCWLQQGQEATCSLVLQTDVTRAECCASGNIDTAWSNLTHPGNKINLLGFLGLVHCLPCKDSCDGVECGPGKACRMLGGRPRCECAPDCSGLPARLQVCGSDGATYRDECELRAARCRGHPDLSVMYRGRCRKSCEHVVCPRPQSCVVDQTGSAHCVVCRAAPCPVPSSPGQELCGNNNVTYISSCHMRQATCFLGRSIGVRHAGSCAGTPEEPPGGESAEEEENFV
Sequence of Alpha-bungarotoxin (Bungarus multicinctus) (P60615 whole entry, looked up): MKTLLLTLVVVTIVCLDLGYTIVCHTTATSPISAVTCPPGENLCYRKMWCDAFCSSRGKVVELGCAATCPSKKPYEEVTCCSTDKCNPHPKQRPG
Sequence of Epidermal growth factor receptor (Homo sapiens) (P00533 whole entry, looked up): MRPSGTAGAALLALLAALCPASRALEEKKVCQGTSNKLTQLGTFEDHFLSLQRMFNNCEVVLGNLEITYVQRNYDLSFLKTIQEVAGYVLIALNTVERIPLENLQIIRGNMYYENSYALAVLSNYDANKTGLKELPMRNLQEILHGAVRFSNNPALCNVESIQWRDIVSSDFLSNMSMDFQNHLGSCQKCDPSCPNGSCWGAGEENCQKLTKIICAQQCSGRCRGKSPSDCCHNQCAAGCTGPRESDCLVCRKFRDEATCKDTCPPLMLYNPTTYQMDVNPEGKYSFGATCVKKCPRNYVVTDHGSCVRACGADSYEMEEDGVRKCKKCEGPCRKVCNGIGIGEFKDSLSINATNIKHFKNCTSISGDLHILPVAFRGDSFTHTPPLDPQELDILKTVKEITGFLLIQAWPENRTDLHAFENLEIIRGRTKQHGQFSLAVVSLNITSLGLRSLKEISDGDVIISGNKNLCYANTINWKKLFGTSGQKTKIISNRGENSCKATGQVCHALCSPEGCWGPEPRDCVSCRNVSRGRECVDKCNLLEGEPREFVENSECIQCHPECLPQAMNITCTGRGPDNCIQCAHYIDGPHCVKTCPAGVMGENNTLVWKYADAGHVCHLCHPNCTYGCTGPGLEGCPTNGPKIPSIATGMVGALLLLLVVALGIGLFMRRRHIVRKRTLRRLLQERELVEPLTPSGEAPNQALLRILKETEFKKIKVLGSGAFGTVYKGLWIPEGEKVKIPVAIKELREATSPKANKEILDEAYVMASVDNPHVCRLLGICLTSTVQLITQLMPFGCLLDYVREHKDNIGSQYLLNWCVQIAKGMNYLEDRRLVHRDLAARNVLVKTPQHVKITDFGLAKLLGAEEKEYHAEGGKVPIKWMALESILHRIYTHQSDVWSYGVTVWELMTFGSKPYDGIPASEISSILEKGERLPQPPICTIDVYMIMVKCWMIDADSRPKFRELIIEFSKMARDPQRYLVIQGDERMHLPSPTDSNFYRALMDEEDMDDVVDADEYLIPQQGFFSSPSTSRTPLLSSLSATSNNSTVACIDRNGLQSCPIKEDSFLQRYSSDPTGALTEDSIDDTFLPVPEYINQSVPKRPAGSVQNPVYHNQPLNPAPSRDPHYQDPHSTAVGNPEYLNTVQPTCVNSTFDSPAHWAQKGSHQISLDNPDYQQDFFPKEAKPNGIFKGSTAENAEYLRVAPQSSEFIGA
Sequence of Fibroblast growth factor 10 (Homo sapiens) (O15520 whole entry, looked up): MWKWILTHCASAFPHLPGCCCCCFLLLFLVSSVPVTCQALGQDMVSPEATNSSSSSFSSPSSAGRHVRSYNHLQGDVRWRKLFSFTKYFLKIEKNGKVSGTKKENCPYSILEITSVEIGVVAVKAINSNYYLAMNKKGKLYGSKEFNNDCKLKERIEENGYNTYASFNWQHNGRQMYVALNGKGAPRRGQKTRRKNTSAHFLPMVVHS

For the compound `Cc1ccc(F)cc1S(=O)(=O)N[C@@H]1CCN(Cc2ccc(Oc3ccccc3)cc2)C1`, the composite z-score was 0.499 in assay [1]; -0.392 in assay [2]; -0.38 in assay [3]; 0.271 in assay [5]; -0.632 in [6]; -0.0463 in assay [7]. The composite z-score in [8] was 0.626; in [9], 0.47; in assay [10] it was 0.192; in assay [11], -1.39; in [13], 0.74; in assay [14], -1.08. Also, the composite z-score in [15] was -0.466; in assay [16], -0.147; in [17] it was -0.195; in assay [18], -0.388; in assay [19] it was -0.104; in assay [20], 0.471. In addition, the z-score in assay [4] was 1.25 (inactive); in [12] it was -3.67.

For the compound `O=C1C2C=CC(C(O)c3cc(C(F)(F)F)cc(C(F)(F)F)c3)N(Nc3ccc([N+](=O)[O-])cc3)C2C(=O)N1c1ccccc1` (stereo not given), the composite z-score in assay [1] was 0.905; in assay [2] it was 0.359; in assay [3] it was 0.499; in assay [5], 0.902; in [6] it was 1.34; in assay [7], 0.437. Moreover, the composite z-score in assay [8] is 1.39; in [9] it was -0.246; in assay [10], -0.0083; in assay [11], 1.42; in assay [13], 0.511; in assay [14] it was 1.65. Besides, the composite z-score is 0.311 in assay [15]; 0.055 in [16]; -0.224 in assay [17]; 0.605 in [18]; 0.185 in assay [19]; 1.59 in assay [20]. Moreover, the z-score is 0.765 (inactive) in [4] and -3.71 in assay [12].

Regarding `O=C1OCC=C[C@H]2OC34C=CCN(Cn5nnc6ccccc65)C(=O)[C@H]3N(CCCCCCO)C(=O)[C@@H]4[C@@H]12` (stereo not given in full), the composite z-score in assay [1] was 1.25; in assay [2], 0.0374; in assay [3], 0.538; in [5], -0.577; in assay [6] it was 0.0986; in [7], -0.896. The composite z-score is -1.02 in [8]; -0.566 in assay [9]; 0.955 in [10]; -0.0554 in assay [11]; -1.14 in [13]; -0.129 in assay [14]. The composite z-score was -0.004 in assay [15]; -0.152 in [16]; -0.16 in assay [17]; 0.162 in assay [18]; 3.14 in assay [19]; -0.608 in [20]. Further, the z-score in assay [4] is 0.434 (inactive); in [12], -0.113.

As to `O=C1OC[C@@H](c2ccccc2)N2CC(/C=C/c3ccccc3)=CC12` (stereo not given in full), the composite z-score in assay [1] was -0.0726; in assay [2] it was -0.144; in [3] it was 0.537; in assay [5] it was -0.529; in [6], -0.511; in assay [7] it was -2.06. In addition, the composite z-score was -1.16 in assay [8]; -1.15 in assay [9]; 0.0575 in assay [10]; -1.13 in assay [11]; -1.43 in assay [13]; -0.353 in assay [14]. The composite z-score in [15] is -0.221; in assay [16], -0.284; in assay [17], -0.2; in [18], -0.0118; in [19] it was -0.383; in assay [20], -0.273. Besides, the z-score in assay [4] is -0.521 (inactive); in assay [12], -0.557.

Take `COC(=O)[C@@]1(Cc2ccccc2)[C@H]2c3cc(C(=O)N4CCCC4)n(Cc4ccsc4Br)c3C[C@H]2CN1C(=O)c1ccccc1`: the composite z-score was 0.31 in [1]; 1.13 in assay [2]; 1.37 in [3]; 0.832 in assay [5]; 0.572 in [6]; -0.105 in [7]. Also, the composite z-score is 0.906 in assay [8]; -0.825 in [9]; 0.748 in [10]; 1.45 in assay [11]; -0.505 in assay [13]; 1.6 in [14]. The composite z-score was 1.17 in assay [15]; 0.332 in assay [16]; -0.0789 in assay [17]; 1.99 in [18]; 0.545 in assay [19]; 1.23 in [20]. Besides, the z-score was -1.31 (inactive) in [4] and -2.73 in assay [12].

In the case of `CC(C)N1CC=CC23O[C@@H]4C=CCOC(=O)[C@@H]4[C@H]2C(=O)N(C(C)CO)[C@@H]3C1=O` (stereo not given in full), the composite z-score in [1] is 0.776; in assay [2], -0.162; in assay [3] it was 0.559; in assay [5], -0.724; in [6], -1.99; in assay [7], -1.29. Also, the composite z-score in assay [8] is -0.93; in assay [9], -1.21; in [10] it was -0.116; in assay [11], -0.913; in [13], -1.76; in [14], -0.0212. For the same compound, the composite z-score was -0.123 in [15]; -0.196 in [16]; 0.0278 in assay [17]; 0.141 in assay [18]; -0.606 in [19]; -0.127 in [20]. Further, the z-score in assay [4] is 0.408 (inactive); in [12], 0.187.
